# Species on record: Homo sapiens
# Assay: To identify inhibition of the IFN signalling (Jak-Stat) pathway via expression of an eGFP reporter gene under the control of an IFN-stimulated response element (ISRE) containing MxA promoter.
# Type: functional
# Set-up: scale not given: direction of the effect not stated beside the values
# Conditions: 30 µM
row,Structure (SMILES),Percent Effect
1,COc1cc(CNCCc2nc(C)cs2)cc2c1OCCO2,10.1%
2,Cc1ccc(CN(Cc2ccccn2)C2CC(C)(C)NC(C)(C)C2)s1,5.16%
3,CCc1ccccc1C(=O)N1CCN(S(C)(=O)=O)[C@@H](C)C1,-4.78%
4,COCCN(Cc1ccc(F)cc1Cl)C(=O)c1ccc(=O)[nH]n1,-2.22%
5,CC(Oc1ccccc1C(F)(F)F)C(=O)NCC(N)=O (centres undefined),-26.2%
6,Cc1cc(-c2cnc(N3CCNC(=O)C3)nc2-c2ccc(C)o2)on1,29.2%
7,Cc1csc(CNC(=O)NCCc2ccc3c(c2)OCCO3)n1,8.98%
8,O=C1COC2(CCN(CC3CC3)CC2)CN1c1ccccc1,-21.4%
9,COc1ccc(CCN2CCC(N3CCN(C)C3=O)CC2)cc1,4.3%
10,CCOC(=O)c1c(NC(=O)CN2CCN(C(C)=O)CC2)sc2c1CCC2,-11.1%
11,CC(C)(C(=O)NCC(N)=O)c1ccccc1F,-3.33%
12,COc1c(CNCCNC(=O)Cc2ccc(F)cc2)c(C)nn1C,12.1%
13,Cc1ccc(C(=O)N2CCO[C@H]3[C@@H](OCc4ccccn4)CC[C@@H]32)o1,11.5%
14,CN1N=C(C(=O)NCc2ccc3c(c2)CCCN3C)CCC1=O,0.664%
15,Cc1ccc(CCC(=O)N(C)CCN2CCOCC2)c(C)c1,-17.1%
16,c1cnnc(N2CCCC2CNCc2nc3ccccc3o2)c1 (centres undefined),-2.37%
17,Cc1nc(C(=O)N2CCCC2c2c(C)nn(C)c2C)ccc1C#N (centres undefined),4.46%
18,Cc1noc([C@H]2C[C@@H]3CCN(CC4CC4)C[C@H]3O2)n1,4.2%
19,CCOCC(=O)N1C[C@@H](NC(C)=O)[C@H](c2ccc(OC)cc2)C1,14.1%
20,CCN1CC2(CCNCC2)COc2ccccc2S1(=O)=O,2.26%

row,Structure (SMILES),Percent Effect
1,O=C(O)C1(Cc2cc(-c3cccc(F)c3)no2)CCOCC1,-7.88%
2,COc1ccc(C2(NC(=O)CCn3cncn3)CCCCC2)cc1,-2%
3,CCC(CNC(=O)Nc1cnn(CC)c1)N1CCCC1 (centres undefined),8.67%
4,CC1CCCCN1CCNC(=O)c1ccn(-c2ccc(F)cc2)n1 (centres undefined),6.78%
5,CN1CCCC(c2cccc(Cc3ccccc3Cl)n2)C1 (centres undefined),5.26%
6,COCC1CN(C(=O)CNC(C)=O)Cc2ncnn2C1 (centres undefined),-13.1%
7,CCN(Cc1nc(C(C)C)no1)Cc1cccs1,6.22%
8,CCc1nc(CN2CCCN(c3nc4ccccc4o3)CC2)no1,23.6%
9,CC(NC(=O)Cn1cccn1)c1cccnc1 (centres undefined),10.3%
10,COCc1ccccc1NC(=O)[C@@H]1CCCN1C(=O)c1ccco1,8.02%
11,CCc1nnc2n1CCN(CC(=O)Nc1sccc1C#N)C2,-5.63%
12,COCC1CCN(C(=O)c2cccc(S(=O)(=O)NCC3(C)COC3)c2)C1 (centres undefined),9.82%
13,CC(C)N1CCC(NCc2cccnc2N(C)Cc2ccccc2)CC1,-2.28%
14,CCc1cnc(CN(C)C2CCN(CCc3cccs3)C2)o1 (centres undefined),2.05%
15,CN(CCn1nc2ccccn2c1=O)CC(=O)N1CCCC1,15.5%
16,Cc1ccc(-c2csc(N)c2C#N)cc1,28%
17,O=C(NCCN1CCOCC1)c1ccc(-n2ccc3ccccc32)s1,28.5%
18,Cc1cnn(CC2CN(c3ncnc4ccccc34)CCO2)c1 (centres undefined),37.6%
19,O=S(=O)(Cc1ccccc1)NCc1ccco1,6.12%

# From ChEMBL document CHEMBL3988442, “University of Dundee, Small-Polar-MMV Screening Library” (2021)
